Screening results as filed in PubChem BioAssay.
Shown are actives, neighbours in structure and some others; about 3.3% of the full set was active somewhere.
RE007 growth inh: qHTS Assay for Inhibitors of the HIV-1 protein Vpr | S. pombe RE007 Vpr strain, BacTiter-Glo ATP luminescence, 24 h | Potency, µM (doses to about 92.2 µM), most hits filed as inhibitors | hit rate 0.21% among 360,000; active means well fitted falling curve with a large enough effect; inconclusive means small, poorly fitted or top-dose-only effect; inactive means no such curve, though single readings can be large or run the other way; further: nearly all actives have a fitted effect of over 50% in size
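Fission yeast RE007 carrying one integrated HIV-1 vpr copy, seeded at OD 0.01 in PMG+AL medium with 23 nL pinned compound. Grown 24 h at 30 degrees; viability read by BacTiter-Glo luminescence after 5 min.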
Sm TGR inh: qHTS Assay for the Inhibitors of Schistosoma Mansoni Peroxiredoxins. hit rate 3% among 360,000. purified TGR, DTNB reduction, TNB absorbance 405 nm. Potency, µM (top dose mostly 114 µM), actives largely listed as inhibitors. Schistosoma mansoni thioredoxin glutathione reductase (TGR), Q962Y6. AID 485364, 2010; further: nearly all actives have a fitted effect of over 60% in size
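TGR 20 nM + NADPH 100 uM (dispensed conc.), cpd preinc 15 min RT; start with NADPH (500 uM addition) then DTNB (15 mM addition). Kinetic TNB absorbance, 405 nm filter. Four-parameter Hill fit across titration.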
LmPK inh: qHTS Assay for Inhibitors of Leishmania Mexicana Pyruvate Kinase (LmPK) | Q27686 | purified LmPK, Kinase-Glo ATP luminescence, 1 h | Potency, µM (highest dose often 57.5 µM), most hits filed as inhibitors | hit rate 0.37% among 290,000 | AID 1721, 2009
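Screened at intermediate enzyme activity to detect both inhibitors and activators: LmPK at 0.1 nM, with a 0.5 nM enzyme column as activation reference. PEP 0.5 mM, ADP 0.1 mM; ATP detected by luminescence after 1 h.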
FBPA Giardia inh: qHTS Assay for Inhibitors of Fructose-1,6-bisphosphate Aldolase from Giardia Lamblia; A8B2U2; purified Giardia FBPA; Potency, µM (top dose mostly 59.6 µM), hits mostly inhibitors; hit rate 0.71% among 290,000; AID 2451, 2010; further: nearly all actives have a fitted effect of over 55% in size
Target sequence (A8B2U2 whole entry, looked up): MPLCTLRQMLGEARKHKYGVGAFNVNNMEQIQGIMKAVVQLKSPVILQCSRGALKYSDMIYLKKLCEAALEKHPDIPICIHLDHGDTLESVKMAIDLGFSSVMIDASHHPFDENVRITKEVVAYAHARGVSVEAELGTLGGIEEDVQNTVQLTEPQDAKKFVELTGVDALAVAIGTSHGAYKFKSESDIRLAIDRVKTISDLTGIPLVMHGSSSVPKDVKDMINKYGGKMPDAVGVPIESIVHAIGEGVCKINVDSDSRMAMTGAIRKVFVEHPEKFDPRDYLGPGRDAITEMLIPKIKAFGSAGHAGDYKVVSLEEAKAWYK
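40 nM FBPA preincubated 10 min at RT with compound (up to 57.5 uM final), then substrate plus GAPDH/TPI/NAD/arsenate coupling and diaphorase/resazurin added. Fluorescence read after 20 min at RT, 525/598 nm.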
TbPYK inhibitor: qHTS of Trypanosoma Brucei Inhibitors; pyruvate kinase (Trypanosoma brucei), Q57TT1; TbPYK enzyme, Kinase-Glo Plus ATP luminescence, 45 min; Potency, µM (series often up to 76.8 µM), hits mostly inhibitors; hit rate 0.12% among 410,000; AID 624173, 2012; further: nearly all actives have a fitted effect of over 50% in size
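Quantitative HTS: titrated library compounds versus trypanosomal pyruvate kinase in TEA buffer (pH 7.2) containing KCl, MgCl2, BSA and Tween-20. Reactions were initiated with ADP, 130 uM final. Kinase-Glo Plus luminescence was read after 45 min at RT.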
Each line names hits and unclear results; the compound was inactive in the other large screens; ! = not active in a repeat. Unless noted, the call rests on the fitted dose curve; in most records, active means well fitted curve in the direction sought with a large enough effect; inconclusive means small, poorly fitted or top-dose-only effect, or another doubt; inactive means no such curve, though single readings can be large; an effect the other way counts as inactive or inconclusive.

CCOc1ccc(N2CC(=O)N(c3ccc(OCC)cc3)CC2=O)cc1	none
COc1cc(/C=N\NC(=O)CNC(=O)C(c2ccccc2)c2ccccc2)ccc1O	none
Cc1ccc(S(=O)(=O)NCc2ccc3[nH]c(C)cc3c2)cc1	Sm TGR inh 11µM
CC(=O)c1sc(NC(=O)CCS(=O)(=O)c2ccc(C)cc2)nc1C	Sm TGR inh 35µM (no result: LmPK inh, FBPA Giardia inh)
N#Cc1cccc(NC(=O)CN2C(=O)NC3(CCCCCC3)C2=O)c1	none (no result: LmPK inh, FBPA Giardia inh)
CCOc1cccc(CNc2ccc(O)cc2)c1OCc1ccccc1Cl	RE007 growth inh inconclusive, Sm TGR inh 45µM!, TbPYK inhibitor inconclusive
O=C(CN1CCSC1=O)N1CCN(S(=O)(=O)c2ccc(Cl)cc2)CC1	none (no result: LmPK inh, FBPA Giardia inh)
Oc1ccc(N2Cc3ccccc3C2)cc1	Sm TGR inh 22µM
O=C(NC1CCCCCC1)c1ccc(Br)o1	none
Cc1cccc(N/C=C/C(=O)c2cccs2)c1C	LmPK inh 16µM
COc1ccc(NS(=O)(=O)c2c(F)cccc2F)cc1S(=O)(=O)N1CCOCC1	Sm TGR inh 39.8µM (no result: LmPK inh, FBPA Giardia inh)
CCOC(=O)NC(=S)Nc1ccc(C(C)(C)C)cc1Br	RE007 growth inh inconclusive
CCn1ncc(Br)c1C(=O)Nc1ccccc1C(=O)OC	none (no result: Sm TGR inh, LmPK inh, FBPA Giardia inh)
CC(=O)NC1=NC(=O)/C(=C/c2cn(C(C)=O)nc2-c2ccccc2)S1	TbPYK inhibitor 7.1µM
Cc1cc(=O)[nH]c(S/C=C/c2ccccc2)n1	RE007 growth inh inconclusive, LmPK inh 12.6µM
O=C1NC(=O)N(c2ccccc2)C(=O)/C1=C\C=C\c1ccccc1	Sm TGR inh 14µM, TbPYK inhibitor inconclusive
CCOC(CNC(=O)CCc1c(C)nc2ncnn2c1C)OCC	none
O=C(Cn1nc(-c2ccco2)ccc1=O)Nc1ccc(Br)cc1	Sm TGR inh inconclusive
CN(CCCC1CCCC1)C(=O)CC1C(=O)NCCN1Cc1ccc(F)cc1 (stereo unspecified)	Sm TGR inh 28µM
CN(C)c1ccc(CN(C(=O)/C=C/c2ccco2)C2CCS(=O)(=O)C2)cc1 (stereo unspecified)	Sm TGR inh 25µM
CCN(CC)CCN(C(=O)CCS(=O)(=O)c1ccccc1)c1nc2cc3c(cc2s1)OCO3	Sm TGR inh 8.9µM
O=C(O)C1=C[C@H](c2ccc(Br)cc2)C[C@H](OCc2ccc(CO)cc2)O1	Sm TGR inh 32µM
COc1ccc2[nH]c3c(c2c1)CCNC3c1ccc([N+](=O)[O-])o1 (stereo unspecified)	Sm TGR inh 0.89µM, FBPA Giardia inh inconclusive (no result: RE007 growth inh)
CCOC(=O)C1CCN(S(=O)(=O)c2nc3nc(C)cc(C)n3n2)CC1	none
Cc1cccc(NC(=O)CSc2nnc(-c3ccco3)c(-c3ccco3)n2)c1	Sm TGR inh 3.5µM, FBPA Giardia inh inconclusive
O=C(c1cc([N+](=O)[O-])ccc1N1CCOCC1)N1CCN(S(=O)(=O)c2cc(Cl)ccc2Cl)CC1	none (no result: LmPK inh, FBPA Giardia inh)
CCN1C(=O)/C(=C\c2ccc(-c3ccc([N+](=O)[O-])cc3OC)o2)SC1=Nc1cccc(C(=O)O)c1	Sm TGR inh 35.5µM
CCOc1cccc(CNn2cnnc2)c1OCc1ccccc1Cl	none
CCOC(=O)c1[nH]c(C)c(/C(O)=C2\C(=O)C(=O)N(CCN(C)C)C2c2ccco2)c1C (stereo unspecified)	Sm TGR inh 56µM
O=C1NC[C@@H](CCCCN2C[C@H](Cc3ccc(O)cc3)N(CCc3ccccc3)C(=O)C2=O)N(CCc2ccccc2)C1=O	none (no result: Sm TGR inh, LmPK inh, FBPA Giardia inh)
CCCCn1c(-c2c(Cl)c(C)nn2C)n[nH]c1=S	TbPYK inhibitor 10µM
O=[N+]([O-])c1cccc(OCc2cn3cccnc3n2)c1	none
CN(Cc1ccon1)C(=O)CC1C(=O)NCCN1Cc1ccc(Cl)c(F)c1 (stereo unspecified)	Sm TGR inh 35.5µM (no result: FBPA Giardia inh)
Cc1ccc(NC(=O)Cn2c(=O)n(CCCCC(=O)NCc3ccco3)c(=O)c3ccccc32)cc1	none
COc1ccc(NC(=O)CCl)cn1	Sm TGR inh 14µM, FBPA Giardia inh 2.8µM (no result: RE007 growth inh, TbPYK inhibitor)
O=C(O)c1ccc(/C=C2\SC(=S)N(Nc3ccccc3)C2=O)cc1	Sm TGR inh 3.2µM, LmPK inh inconclusive
COCCn1c(C)cc(O)c(C(c2ccccc2Cl)N2CCN(c3ccccc3)CC2)c1=O (stereo unspecified)	Sm TGR inh 3.2µM (no result: RE007 growth inh, LmPK inh, FBPA Giardia inh)
CC(=O)c1sc(NC(=O)c2ccc(Br)o2)nc1C	none (no result: FBPA Giardia inh)
CSC1=NCCN1C(=O)c1ccc(S(=O)(=O)N2CCCCC2)cc1	none
Cc1ccccc1C(=O)N1CCC(C(=O)NCc2ccc(Cl)cc2)CC1	none (no result: FBPA Giardia inh)
Cc1ccc(/C=C/C(=O)OCC(=O)NC(C)c2ccccc2)o1 (stereo unspecified)	Sm TGR inh 35µM (no result: LmPK inh, FBPA Giardia inh)
CCCCn1c(C)c(C(=O)OCC)c2c(CN3CCOCC3)c(O)ccc21	Sm TGR inh 40µM
O=C(O)CCc1ccc(-c2ccc(Cl)cc2)n1CCC(=O)O	Sm TGR inh 22µM
COc1cc(C(c2c(O)nc(SC)[nH]c2=O)c2c(O)nc(SC)[nH]c2=O)cc(OC)c1OC	Sm TGR inh 1.8µM
C1CCC2(CC1)C1=C(CCCC1)Nc1nnnn12	Sm TGR inh 44.7µM (no result: TbPYK inhibitor)
COc1ccc2c(c1OC)C(=O)OC2Nc1nc(-c2ccc(-c3ccccc3)cc2)cs1 (stereo unspecified)	RE007 growth inh inconclusive
O=[N+]([O-])c1cccc(C2Nc3cccc4cccc(c34)N2)c1	Sm TGR inh 35µM, FBPA Giardia inh inconclusive
CCS(=O)(=O)C1=NN2C(=N)/C(=C\c3ccc(OC(=O)c4ccco4)cc3)C(=O)N=C2S1	Sm TGR inh 35µM (no result: FBPA Giardia inh)
Cc1nc2sc3c(c2c(=O)n1NC(=O)CCBr)CCCC3	Sm TGR inh 40µM
C[N+]1=C(/C=C/Nc2ccccc2Cl)C(C)(C)c2ccccc21	none
COc1ccc(C(O)(CCc2ccccc2)CCN2CCCCC2)cc1 (stereo unspecified)	Sm TGR inh 2.8µM
C#CCOCCOCCOCCNc1nc(N2CCN(C(=O)CCCCCCCCCCNC(=O)[C@H]([C@@H](C)CC)n3cc(CCCCN=C(N)N)nn3)CC2)nc(N2CCN(C(=O)CCCCCCCCCCNC(=O)[C@H](CO)n3cc(CCCCCN)nn3)CC2)n1	Sm TGR inh 45µM (no result: LmPK inh, FBPA Giardia inh)
CC(C)N(C(=O)COC(=O)c1cncc(Br)c1)C(C)C	none
